# Laboratory results reported in PMC7862700, “An all-to-all approach to the identification of sequence-specific readers for epigenetic DNA modifications on cytosine”.
# Experiments:
# Assay in all cases: DAPPL (digital affinity profiling via proximity ligation, sequencing); 10 mM Tris-HCl pH 7.5, 50 mM NaCl, 1 mM DTT, 4% glycerol, room temperature, 30 min; GST-TFs on glutathione beads, 16-mer random dsDNA library, 0.1% formaldehyde crosslink after washing; high values mean tight binding
# [1] = target: T1, FLI1 (Homo sapiens, UniProt Q01543 1-452); settings: protein: recombinant; tags: N-terminal GST; dsDNA, one strand shown
# T1 sequence: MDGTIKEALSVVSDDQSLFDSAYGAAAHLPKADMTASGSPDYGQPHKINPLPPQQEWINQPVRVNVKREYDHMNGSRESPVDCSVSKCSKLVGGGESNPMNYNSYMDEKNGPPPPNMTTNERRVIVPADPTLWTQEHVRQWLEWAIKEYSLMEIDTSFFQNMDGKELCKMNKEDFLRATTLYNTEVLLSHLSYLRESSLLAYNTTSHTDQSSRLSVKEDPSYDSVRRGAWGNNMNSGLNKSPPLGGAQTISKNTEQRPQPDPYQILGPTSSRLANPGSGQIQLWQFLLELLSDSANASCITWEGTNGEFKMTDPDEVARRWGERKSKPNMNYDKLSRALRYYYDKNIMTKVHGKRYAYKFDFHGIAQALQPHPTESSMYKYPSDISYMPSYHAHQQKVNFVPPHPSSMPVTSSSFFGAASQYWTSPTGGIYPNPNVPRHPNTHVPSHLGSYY
# In short: (§1)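 Pools of DNA-barcoded human transcription factors, expressed in yeast as GST fusions on glutathione beads and combined with a tag-only sample, were incubated with 200 nmole of a 16-mer random double-stranded DNA library. Incubation took 30 min at room temperature in Tris/NaCl/DTT/glycerol buffer and was followed by washing, 0.1% formaldehyde crosslinking, proximity ligation (BsaI/T4 ligase, 1 h, 37 °C), PCR amplification and sequencing on an Illumina NextSeq500. Binding signal is the ratio of a hexamer's read frequency for a factor to its frequency for the tag-only sample.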
# [2] = target: T2, ELK1 (Homo sapiens, UniProt P19419 1-428); settings: protein: recombinant; tags: N-terminal GST; dsDNA, one strand shown
# T2 sequence: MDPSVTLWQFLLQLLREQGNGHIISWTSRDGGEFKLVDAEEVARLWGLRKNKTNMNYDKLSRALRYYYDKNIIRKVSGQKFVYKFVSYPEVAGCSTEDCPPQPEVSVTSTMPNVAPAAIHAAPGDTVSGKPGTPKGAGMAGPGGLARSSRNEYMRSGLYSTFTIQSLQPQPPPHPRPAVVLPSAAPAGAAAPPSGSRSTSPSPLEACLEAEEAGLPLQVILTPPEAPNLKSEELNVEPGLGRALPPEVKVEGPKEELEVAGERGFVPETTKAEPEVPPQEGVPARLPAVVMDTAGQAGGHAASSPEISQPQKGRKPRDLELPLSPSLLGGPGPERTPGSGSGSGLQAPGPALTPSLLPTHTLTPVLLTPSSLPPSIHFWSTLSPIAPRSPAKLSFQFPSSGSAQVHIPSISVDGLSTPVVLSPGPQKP
# In short: as §1
# [3] = target: T3, GABPA (Homo sapiens, UniProt Q06546 1-454); settings: protein: recombinant; tags: N-terminal GST; dsDNA, one strand shown
# T3 sequence: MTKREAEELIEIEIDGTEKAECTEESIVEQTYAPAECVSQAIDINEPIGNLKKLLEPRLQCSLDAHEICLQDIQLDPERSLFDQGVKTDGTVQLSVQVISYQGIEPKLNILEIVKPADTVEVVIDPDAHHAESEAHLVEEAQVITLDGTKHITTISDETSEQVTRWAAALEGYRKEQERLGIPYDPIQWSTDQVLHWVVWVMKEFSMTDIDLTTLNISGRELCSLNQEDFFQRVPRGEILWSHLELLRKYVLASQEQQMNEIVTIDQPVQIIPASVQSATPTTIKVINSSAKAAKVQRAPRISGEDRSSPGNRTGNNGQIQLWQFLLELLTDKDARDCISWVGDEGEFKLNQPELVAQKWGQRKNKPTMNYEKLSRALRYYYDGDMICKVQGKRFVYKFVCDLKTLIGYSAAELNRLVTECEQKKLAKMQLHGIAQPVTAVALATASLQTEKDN
# In short: as §1
# [4] = target: T4, ERG (Homo sapiens, UniProt P11308 1-479); settings: protein: recombinant; tags: N-terminal GST; dsDNA, one strand shown
# T4 sequence: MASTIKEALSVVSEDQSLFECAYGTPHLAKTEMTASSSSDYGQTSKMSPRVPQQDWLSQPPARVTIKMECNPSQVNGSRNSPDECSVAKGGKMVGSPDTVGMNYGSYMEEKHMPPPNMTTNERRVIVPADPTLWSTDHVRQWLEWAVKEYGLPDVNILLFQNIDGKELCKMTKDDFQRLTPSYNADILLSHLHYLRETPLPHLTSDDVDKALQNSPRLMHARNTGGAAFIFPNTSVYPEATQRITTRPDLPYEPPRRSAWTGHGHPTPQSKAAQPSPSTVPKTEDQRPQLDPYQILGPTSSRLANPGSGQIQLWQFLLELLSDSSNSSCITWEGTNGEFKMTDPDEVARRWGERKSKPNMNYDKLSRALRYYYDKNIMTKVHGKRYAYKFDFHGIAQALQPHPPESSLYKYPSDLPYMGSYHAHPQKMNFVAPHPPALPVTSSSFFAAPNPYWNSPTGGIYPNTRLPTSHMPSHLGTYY
# In short: as §1
# [5] = target: ELF1 (Homo sapiens, UniProt P32519 1-619); settings: protein: recombinant; tags: N-terminal GST; dsDNA, one strand shown
# In short: as §1
# [6] = target: T5, EHF (Homo sapiens, UniProt Q9NZC4 1-300); settings: protein: recombinant; tags: N-terminal GST; dsDNA, one strand shown
# T5 sequence: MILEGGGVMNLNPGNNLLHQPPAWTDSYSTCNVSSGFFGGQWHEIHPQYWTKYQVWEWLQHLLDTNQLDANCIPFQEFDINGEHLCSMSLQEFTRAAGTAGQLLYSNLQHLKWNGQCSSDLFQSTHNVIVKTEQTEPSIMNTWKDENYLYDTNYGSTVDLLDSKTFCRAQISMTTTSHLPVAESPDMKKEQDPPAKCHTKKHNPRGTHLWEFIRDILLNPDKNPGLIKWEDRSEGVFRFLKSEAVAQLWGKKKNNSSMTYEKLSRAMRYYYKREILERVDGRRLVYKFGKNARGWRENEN
# In short: as §1
# [7] = target: SPI1 (Homo sapiens, UniProt P17947 1-270); settings: protein: recombinant; tags: N-terminal GST; dsDNA, one strand shown
# In short: as §1
# [8] = target: SPIB (Homo sapiens, UniProt Q01892 1-262); settings: protein: recombinant; tags: N-terminal GST; dsDNA, one strand shown
# In short: as §1
# [9] = target: T6, ELK3 (Homo sapiens, UniProt P41970 1-407); settings: protein: recombinant; tags: N-terminal GST; dsDNA, one strand shown
# T6 sequence: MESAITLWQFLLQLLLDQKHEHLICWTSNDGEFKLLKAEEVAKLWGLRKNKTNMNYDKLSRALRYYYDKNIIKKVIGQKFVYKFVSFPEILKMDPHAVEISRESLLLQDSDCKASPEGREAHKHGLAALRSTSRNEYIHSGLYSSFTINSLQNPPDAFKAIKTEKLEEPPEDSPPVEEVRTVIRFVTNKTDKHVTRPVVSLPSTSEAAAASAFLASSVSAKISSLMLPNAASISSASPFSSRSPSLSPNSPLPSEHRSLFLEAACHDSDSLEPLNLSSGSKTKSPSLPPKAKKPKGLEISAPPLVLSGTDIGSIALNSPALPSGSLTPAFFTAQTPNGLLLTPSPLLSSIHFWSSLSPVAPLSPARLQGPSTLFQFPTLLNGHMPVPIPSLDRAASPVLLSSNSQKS
# In short: as §1
# [10] = target: T7, FEV (Homo sapiens, UniProt Q99581 1-238); settings: protein: recombinant; tags: N-terminal GST; dsDNA, one strand shown
# T7 sequence: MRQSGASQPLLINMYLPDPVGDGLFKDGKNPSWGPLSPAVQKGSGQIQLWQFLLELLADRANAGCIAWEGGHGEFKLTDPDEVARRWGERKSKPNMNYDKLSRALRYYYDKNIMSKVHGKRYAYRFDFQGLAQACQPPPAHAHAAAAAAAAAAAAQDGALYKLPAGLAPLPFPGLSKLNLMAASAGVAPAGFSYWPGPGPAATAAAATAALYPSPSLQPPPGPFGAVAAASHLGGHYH
# In short: as §1
# [11] = target: ETV5 (Homo sapiens, UniProt P41161 1-510); settings: protein: recombinant; tags: N-terminal GST; dsDNA, one strand shown
# In short: as §1
# [12] = target: HSF1 (Homo sapiens, UniProt Q00613 1-529); settings: protein: recombinant; tags: N-terminal GST; chain copies: 3; dsDNA, one strand shown
# In short: as §1
# [13] = target: T8, SPIC (Homo sapiens, UniProt Q8N5J4 1-248); settings: protein: recombinant; tags: N-terminal GST; dsDNA, one strand shown
# T8 sequence: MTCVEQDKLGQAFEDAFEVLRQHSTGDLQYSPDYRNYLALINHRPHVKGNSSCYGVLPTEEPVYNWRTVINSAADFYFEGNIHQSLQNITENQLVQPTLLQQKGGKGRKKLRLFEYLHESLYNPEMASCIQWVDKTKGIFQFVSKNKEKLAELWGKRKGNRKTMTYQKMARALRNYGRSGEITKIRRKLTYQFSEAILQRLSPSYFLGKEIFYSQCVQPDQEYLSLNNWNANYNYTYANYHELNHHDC
# In short: as §1
# [14] = target: ELF4 (Homo sapiens, UniProt Q99607 1-663); settings: protein: recombinant; tags: N-terminal GST; dsDNA, one strand shown
# In short: as §1
# [15] = target: T9, ELK4 (Homo sapiens, UniProt P28324-2 1-405); settings: protein: recombinant; tags: N-terminal GST; dsDNA, one strand shown
# T9 sequence: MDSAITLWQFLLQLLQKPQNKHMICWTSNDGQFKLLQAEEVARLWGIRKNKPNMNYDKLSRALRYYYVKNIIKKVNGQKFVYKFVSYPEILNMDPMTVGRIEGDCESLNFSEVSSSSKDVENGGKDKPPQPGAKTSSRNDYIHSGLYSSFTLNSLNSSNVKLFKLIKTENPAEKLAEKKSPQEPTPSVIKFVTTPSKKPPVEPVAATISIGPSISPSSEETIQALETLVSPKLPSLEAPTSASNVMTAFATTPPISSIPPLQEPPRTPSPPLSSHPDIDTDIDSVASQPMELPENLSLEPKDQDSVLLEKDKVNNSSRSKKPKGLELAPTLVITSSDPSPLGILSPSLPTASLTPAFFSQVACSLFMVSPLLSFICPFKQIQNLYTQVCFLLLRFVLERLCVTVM
# In short: as §1
# [16] = target: T10, ETV2 (Homo sapiens, UniProt O00321 1-342); settings: protein: recombinant; tags: N-terminal GST; dsDNA, one strand shown
# T10 sequence: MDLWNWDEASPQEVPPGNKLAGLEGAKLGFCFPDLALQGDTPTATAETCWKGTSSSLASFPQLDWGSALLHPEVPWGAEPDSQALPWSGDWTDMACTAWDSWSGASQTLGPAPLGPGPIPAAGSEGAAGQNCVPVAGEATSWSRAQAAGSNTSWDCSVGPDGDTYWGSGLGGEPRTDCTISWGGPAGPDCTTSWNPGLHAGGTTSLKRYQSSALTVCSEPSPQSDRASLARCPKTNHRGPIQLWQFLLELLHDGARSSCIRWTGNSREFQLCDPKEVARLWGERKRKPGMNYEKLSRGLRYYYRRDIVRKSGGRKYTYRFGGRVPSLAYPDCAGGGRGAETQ
# In short: as §1
# [17] = target: T11, ELF3 (Homo sapiens, UniProt P78545 1-371); settings: protein: recombinant; tags: N-terminal GST; dsDNA, one strand shown
# T11 sequence: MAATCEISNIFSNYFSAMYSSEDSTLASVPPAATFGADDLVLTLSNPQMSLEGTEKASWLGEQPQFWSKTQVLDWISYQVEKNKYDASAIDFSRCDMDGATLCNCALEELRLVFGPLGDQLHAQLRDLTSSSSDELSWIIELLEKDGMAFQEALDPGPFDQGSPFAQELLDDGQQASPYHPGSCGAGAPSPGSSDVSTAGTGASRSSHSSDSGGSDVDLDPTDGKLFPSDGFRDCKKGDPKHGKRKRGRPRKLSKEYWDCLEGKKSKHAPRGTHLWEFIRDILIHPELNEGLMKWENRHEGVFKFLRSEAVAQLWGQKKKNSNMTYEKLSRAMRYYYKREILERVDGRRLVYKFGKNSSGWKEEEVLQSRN
# In short: as §1
# [18] = target: CRX (Homo sapiens, UniProt O43186 1-299); settings: protein: recombinant; tags: N-terminal GST; dsDNA, one strand shown
# In short: as §1
# [19] = target: ETV1 (Homo sapiens, UniProt P50549 1-477); settings: protein: recombinant; tags: N-terminal GST; dsDNA, one strand shown
# In short: as §1
# ELF4, sequence (Q99607 whole entry): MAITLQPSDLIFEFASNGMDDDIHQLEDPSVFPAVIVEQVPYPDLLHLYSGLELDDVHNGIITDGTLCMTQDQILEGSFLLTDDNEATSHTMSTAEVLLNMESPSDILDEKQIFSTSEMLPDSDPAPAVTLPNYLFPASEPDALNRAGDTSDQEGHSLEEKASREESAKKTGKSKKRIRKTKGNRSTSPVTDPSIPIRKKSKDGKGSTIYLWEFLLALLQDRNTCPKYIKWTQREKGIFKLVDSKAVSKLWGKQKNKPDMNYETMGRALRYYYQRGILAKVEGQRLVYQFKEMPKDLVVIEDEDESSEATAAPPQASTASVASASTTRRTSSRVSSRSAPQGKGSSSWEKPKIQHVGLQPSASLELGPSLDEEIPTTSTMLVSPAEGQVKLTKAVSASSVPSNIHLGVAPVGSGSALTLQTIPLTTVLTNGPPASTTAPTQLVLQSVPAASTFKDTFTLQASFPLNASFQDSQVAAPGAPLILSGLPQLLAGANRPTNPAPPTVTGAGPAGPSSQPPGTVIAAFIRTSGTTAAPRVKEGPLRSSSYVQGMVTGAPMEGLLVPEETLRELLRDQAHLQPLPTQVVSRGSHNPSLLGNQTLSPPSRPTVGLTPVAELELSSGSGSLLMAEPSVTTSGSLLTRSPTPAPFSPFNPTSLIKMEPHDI
# CRX, sequence (O43186 whole entry): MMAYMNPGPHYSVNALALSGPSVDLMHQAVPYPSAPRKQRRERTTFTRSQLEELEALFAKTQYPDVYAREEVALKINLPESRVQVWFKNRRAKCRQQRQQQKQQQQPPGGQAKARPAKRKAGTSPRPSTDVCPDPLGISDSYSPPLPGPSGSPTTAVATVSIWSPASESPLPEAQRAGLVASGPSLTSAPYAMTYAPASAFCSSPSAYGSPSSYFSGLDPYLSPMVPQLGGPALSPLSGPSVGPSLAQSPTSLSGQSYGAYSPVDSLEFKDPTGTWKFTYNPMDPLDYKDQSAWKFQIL
# ELF1, sequence (P32519 whole entry): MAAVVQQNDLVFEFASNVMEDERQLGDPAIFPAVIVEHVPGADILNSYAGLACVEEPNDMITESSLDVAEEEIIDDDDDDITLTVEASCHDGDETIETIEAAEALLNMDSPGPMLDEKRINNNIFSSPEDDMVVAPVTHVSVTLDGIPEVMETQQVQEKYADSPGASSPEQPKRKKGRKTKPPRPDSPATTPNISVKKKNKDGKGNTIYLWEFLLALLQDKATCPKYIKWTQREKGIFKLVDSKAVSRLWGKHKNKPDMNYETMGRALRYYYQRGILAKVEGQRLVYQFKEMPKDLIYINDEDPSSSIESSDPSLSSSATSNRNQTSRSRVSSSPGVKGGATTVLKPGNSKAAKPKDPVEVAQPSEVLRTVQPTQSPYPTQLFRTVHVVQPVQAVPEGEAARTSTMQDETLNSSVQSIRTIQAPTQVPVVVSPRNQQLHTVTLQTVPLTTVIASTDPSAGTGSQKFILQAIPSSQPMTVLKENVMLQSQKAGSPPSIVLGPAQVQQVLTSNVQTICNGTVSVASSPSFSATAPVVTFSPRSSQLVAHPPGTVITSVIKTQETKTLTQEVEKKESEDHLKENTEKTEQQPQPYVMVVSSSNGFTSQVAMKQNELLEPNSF
# SPIB, sequence (Q01892 whole entry): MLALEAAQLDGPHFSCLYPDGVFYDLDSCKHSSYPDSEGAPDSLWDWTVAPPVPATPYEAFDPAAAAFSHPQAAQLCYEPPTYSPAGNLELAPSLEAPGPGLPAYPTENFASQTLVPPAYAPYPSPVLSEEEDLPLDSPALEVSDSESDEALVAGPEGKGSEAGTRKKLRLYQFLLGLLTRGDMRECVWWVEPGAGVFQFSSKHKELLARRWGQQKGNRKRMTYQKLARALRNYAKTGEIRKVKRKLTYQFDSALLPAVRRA
# ETV5, sequence (P41161 whole entry): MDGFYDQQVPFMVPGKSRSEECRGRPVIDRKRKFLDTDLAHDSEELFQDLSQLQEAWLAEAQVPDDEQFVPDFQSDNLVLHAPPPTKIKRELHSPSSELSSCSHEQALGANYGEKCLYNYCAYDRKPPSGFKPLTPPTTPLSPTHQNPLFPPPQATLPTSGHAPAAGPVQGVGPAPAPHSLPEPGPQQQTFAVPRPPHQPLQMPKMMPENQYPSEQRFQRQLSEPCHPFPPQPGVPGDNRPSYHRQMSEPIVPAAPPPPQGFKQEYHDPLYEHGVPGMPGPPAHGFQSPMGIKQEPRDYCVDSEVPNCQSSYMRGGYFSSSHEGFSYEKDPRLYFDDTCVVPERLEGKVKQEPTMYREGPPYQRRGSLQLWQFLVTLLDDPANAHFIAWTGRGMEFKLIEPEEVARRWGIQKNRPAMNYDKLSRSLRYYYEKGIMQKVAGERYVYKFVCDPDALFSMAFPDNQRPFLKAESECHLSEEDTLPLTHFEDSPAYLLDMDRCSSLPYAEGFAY
# HSF1, sequence (Q00613 whole entry): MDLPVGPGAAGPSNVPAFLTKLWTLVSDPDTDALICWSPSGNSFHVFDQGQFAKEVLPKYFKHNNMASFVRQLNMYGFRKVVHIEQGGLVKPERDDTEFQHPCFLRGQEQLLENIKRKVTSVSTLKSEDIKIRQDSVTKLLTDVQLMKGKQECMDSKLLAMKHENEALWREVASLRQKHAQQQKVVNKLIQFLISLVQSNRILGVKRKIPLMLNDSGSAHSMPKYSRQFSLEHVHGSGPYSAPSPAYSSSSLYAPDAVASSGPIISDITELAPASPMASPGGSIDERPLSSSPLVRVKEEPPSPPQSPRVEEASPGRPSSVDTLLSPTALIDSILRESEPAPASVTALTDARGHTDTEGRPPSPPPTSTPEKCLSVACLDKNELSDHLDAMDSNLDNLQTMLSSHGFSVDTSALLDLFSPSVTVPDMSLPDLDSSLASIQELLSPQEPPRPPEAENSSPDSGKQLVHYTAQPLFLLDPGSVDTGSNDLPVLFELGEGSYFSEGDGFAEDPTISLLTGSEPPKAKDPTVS
# ETV1, sequence (P50549 whole entry): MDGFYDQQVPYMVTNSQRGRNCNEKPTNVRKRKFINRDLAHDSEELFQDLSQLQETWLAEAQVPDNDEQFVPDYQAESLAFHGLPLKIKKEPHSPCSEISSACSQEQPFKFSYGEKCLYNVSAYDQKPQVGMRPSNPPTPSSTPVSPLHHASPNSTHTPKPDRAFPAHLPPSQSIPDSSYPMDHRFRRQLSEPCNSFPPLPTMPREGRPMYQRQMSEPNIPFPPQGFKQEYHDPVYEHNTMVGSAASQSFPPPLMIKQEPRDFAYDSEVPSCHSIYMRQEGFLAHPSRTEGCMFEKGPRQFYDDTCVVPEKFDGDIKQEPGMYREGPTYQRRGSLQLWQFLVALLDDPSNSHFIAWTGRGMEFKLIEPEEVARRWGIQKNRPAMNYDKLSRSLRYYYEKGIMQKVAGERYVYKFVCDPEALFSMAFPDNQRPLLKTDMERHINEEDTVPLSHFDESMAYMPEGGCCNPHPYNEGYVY
sequence,measurement,setting,value
CTCGCG,binding signal,[1],"1.47 fold enrichment (6-mer frequency, TF over GST control)"
same,binding signal,[2],"1.35 fold enrichment (6-mer frequency, TF over GST control)"
same,binding signal,[3],"1.55 fold enrichment (6-mer frequency, TF over GST control)"
same,binding signal,[4],"1.42 fold enrichment (6-mer frequency, TF over GST control)"
same,binding signal,[5],"1.41 fold enrichment (6-mer frequency, TF over GST control)"
same,binding signal,[6],"1.32 fold enrichment (6-mer frequency, TF over GST control)"
same,binding signal,[7],"1.39 fold enrichment (6-mer frequency, TF over GST control)"
same,binding signal,[8],"1.45 fold enrichment (6-mer frequency, TF over GST control)"
same,binding signal,[9],"1.34 fold enrichment (6-mer frequency, TF over GST control)"
same,binding signal,[10],"1.35 fold enrichment (6-mer frequency, TF over GST control)"
same,binding signal,[11],"1.48 fold enrichment (6-mer frequency, TF over GST control)"
same,binding signal,[12],"1.55 fold enrichment (6-mer frequency, TF over GST control)"
same,binding signal,[13],"1.3 fold enrichment (6-mer frequency, TF over GST control)"
same,binding signal,[14],"1.48 fold enrichment (6-mer frequency, TF over GST control)"
same,binding signal,[15],"1.59 fold enrichment (6-mer frequency, TF over GST control)"
same,binding signal,[16],"1.39 fold enrichment (6-mer frequency, TF over GST control)"
same,binding signal,[17],"1.53 fold enrichment (6-mer frequency, TF over GST control)"
same,binding signal,[18],"1.3 fold enrichment (6-mer frequency, TF over GST control)"
same,binding signal,[19],"1.47 fold enrichment (6-mer frequency, TF over GST control)"
